Laboratory results from PubChem BioAssay.
Results filed as inconclusive are left out. For some of these results: Entries with a potency or affinity are not part of this list. Calls of active or inactive are those of the source.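 The calls were made as follows, unless noted: active = thallium flux through the channel raised or lowered by more than 3 SD from vehicle-only wells, actives on both sides; inactive = the rest.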

How the values were obtained:
[1] = modulation of C. elegans fzo-1 (AID 1259413; call rule not given here;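 also: fzo-1 mutant C. elegans worms in liquid wells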); conditions: C. elegans fzo-1 modulator screen, mean read-out; stronger effect = higher value
F380Y = experiment: modulators of BK channel variants, profiling panel, selectivity assay, cell-based, U2OS BacMam, thallium flux, beta subunits (AID 1259406); conditions: at 30 µM;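 also: initial slope of Thallos dye fluorescence rise after thallium is added; log ratio against the mean of 0.3% DMSO vehicle wells on the same plate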
F380Y/beta1 = experiment: as above; conditions: at 30 µM
F380Y/beta2Delta = experiment: as above; conditions: at 30 µM
R275C = experiment: as above; conditions: at 30 µM
R275C/beta1 = experiment: as above; conditions: at 30 µM
R275C/beta2Delta = experiment: as above; conditions: at 30 µM
R275C/Slo1WT/beta2 = experiment: as above; conditions: at 30 µM
[2] = polyglutamine-triggered caspase-3 activation inhibitors, cell-based (AID 1583); conditions: polyglutamine-induced caspase-3 activation, cell assay; stronger effect = higher value;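 tested at 10 µM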
[3] = rescue of polyQ-huntingtin neuronal dysfunction in worms, whole organism, C. elegans mechanosensory neurons, N-terminal huntingtin (AID 1599); conditions: touch response, stronger effect = higher value
[4] = enhancers of glutamate uptake in motor neurons, MN-1 cell line (AID 1612); conditions: MN-1 motor neuron cells, stronger effect = higher value;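 also: tested at 1 µM final; 0% = mean of DMSO vehicle wells on each plate; positive means more glutamate uptake than control and negative means less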
[5] = suppressors of polyglutamine aggregation in yeast, 75Q-TubH (AID 1616); conditions: S. cerevisiae 75Q-TubH polyglutamine aggregation suppression; stronger effect = higher value
[6] = target: ATP-dependent translocase ABCB1 (Homo sapiens) (UniProt P08183); experiment: MDR1 (ABCB1) efflux transporter inhibition, cell-based (AID 377; in the data active = fluorescence slope change above about 50%); conditions: MDR1-expressing cells, fluorescent substrate accumulation slope; stronger effect = higher value; concentration not given here
Sequence of ATP-dependent translocase ABCB1 (Homo sapiens) (P08183 whole entry, looked up): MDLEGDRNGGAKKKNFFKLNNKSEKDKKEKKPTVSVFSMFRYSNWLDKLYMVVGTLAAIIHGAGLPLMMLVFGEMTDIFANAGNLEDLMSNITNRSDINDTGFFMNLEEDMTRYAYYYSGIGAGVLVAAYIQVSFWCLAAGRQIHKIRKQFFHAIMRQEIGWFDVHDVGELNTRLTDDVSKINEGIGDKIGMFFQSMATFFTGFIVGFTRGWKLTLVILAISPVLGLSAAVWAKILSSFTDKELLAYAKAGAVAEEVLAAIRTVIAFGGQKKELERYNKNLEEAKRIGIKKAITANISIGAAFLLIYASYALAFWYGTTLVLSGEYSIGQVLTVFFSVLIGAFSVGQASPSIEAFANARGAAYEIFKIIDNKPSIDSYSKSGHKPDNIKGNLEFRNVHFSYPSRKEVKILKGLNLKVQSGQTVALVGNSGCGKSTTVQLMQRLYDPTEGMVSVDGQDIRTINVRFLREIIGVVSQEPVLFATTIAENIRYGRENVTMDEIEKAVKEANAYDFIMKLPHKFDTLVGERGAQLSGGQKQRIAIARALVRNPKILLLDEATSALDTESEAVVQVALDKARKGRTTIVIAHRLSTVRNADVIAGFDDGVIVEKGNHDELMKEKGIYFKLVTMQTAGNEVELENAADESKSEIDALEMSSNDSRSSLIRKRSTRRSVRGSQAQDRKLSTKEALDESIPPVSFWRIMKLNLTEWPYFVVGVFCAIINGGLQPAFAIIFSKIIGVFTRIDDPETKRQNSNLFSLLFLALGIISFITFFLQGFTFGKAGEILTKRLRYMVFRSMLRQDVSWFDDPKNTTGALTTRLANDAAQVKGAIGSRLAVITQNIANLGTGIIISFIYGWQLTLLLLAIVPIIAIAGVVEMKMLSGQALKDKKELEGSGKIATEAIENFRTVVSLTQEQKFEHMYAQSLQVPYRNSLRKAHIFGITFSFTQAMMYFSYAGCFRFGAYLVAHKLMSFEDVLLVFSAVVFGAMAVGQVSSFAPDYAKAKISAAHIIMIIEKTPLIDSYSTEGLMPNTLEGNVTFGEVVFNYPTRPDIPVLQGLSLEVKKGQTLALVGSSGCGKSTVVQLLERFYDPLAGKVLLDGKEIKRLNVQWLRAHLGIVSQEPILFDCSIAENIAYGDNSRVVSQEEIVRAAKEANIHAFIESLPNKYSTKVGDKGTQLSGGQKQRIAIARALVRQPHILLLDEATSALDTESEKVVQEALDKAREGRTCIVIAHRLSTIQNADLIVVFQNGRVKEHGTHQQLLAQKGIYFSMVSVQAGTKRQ

[7] = hESC survival regulators, cell-based (AID 493140; call rule not given here;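 also: cells exposed to compounds for four days before counting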); conditions: human embryonic stem cell survival screen; stronger effect = higher value
[8] = reducers of polyQ inclusions in PC12 cells, cell-based, NGF-treated PC12, GFPQ80 (AID 1614); conditions: PC12 NGF-treated GFP-polyQ80 inclusion reduction;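 also: lower means fewer inclusions and 0 means no inclusions at all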
[9] = circadian clock period modulators, cell-based, LOPAC library, luminescence reporter (AID 2774; call rule not given here;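 also: values are relative to mean of DMSO wells on each plate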); conditions: circadian reporter cells, at 7 µM, actives lie on both sides
[10] = test system: Hepatitis C virus NS3 helicase; experiment: HCV NS3 helicase inhibitors, primary screen, biochemical, fluorescence polarization, LOPAC1280 library (AID 687035; in the data active = inhibition above about 37%); conditions: Purified HCV NS3 helicase, Cy5-dT15 ssDNA binding fluorescence polarization; stronger effect = higher value; concentration not given here
[11] = Cy5 fluorescence quenching or enhancement artefacts, artefact control for HCV NS3 helicase inhibitor project, biochemical, LOPAC1280 (AID 687037; call rule not given here); conditions: Cy5-DNA-NS3h complex fluorescence interference counterscreen
[12] = test system: Aerobactin synthetase IucA (Klebsiella pneumoniae, hypervirulent); experiment: IucA enzyme inhibition, biochemical, LOPAC library, absorbance readout (AID 1346212; call rule not given here;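 also: 100% = no compound wells and 0% = no enzyme wells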); conditions: IucA enzyme assay, absorbance (OD) readout; stronger effect = lower value;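 tested at 8 µM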
[13] = phospholipid biosynthesis inhibitors in animal cells, primary screen, cell-based, LOPAC library, screen 4 (AID 1347384; call rule not given here); conditions: phospholipid biosynthesis inhibition screen, at 10 µM

NC(=O)OCCCc1ccccc1
inactive: mean signal [1] 256 | log fold change Tl+ flux (F380Y) 0.0271 | log fold change Tl+ flux (F380Y/beta1) 0.00909 | log fold change Tl+ flux (F380Y/beta2Delta) 0.0735 | log fold change Tl+ flux (R275C) -0.0501 | log fold change Tl+ flux (R275C/beta1) 0.00561 | log fold change Tl+ flux (R275C/beta2Delta) 0.00928 | log fold change Tl+ flux (R275C/Slo1WT/beta2) 0.0397

Oc1cccc2cccnc12
-67%: inhibition [2]
8.29: rescue above control [3]
53.7%: glutamate uptake change [4]
0.00802: aggregation suppression score [5]

Oc1cc(Cl)ccc1Oc1ccc(Cl)cc1Cl
inactive: mean signal [1] 192
active: log fold change Tl+ flux (F380Y) -0.452 | log fold change Tl+ flux (F380Y/beta1) -0.302 | log fold change Tl+ flux (F380Y/beta2Delta) -0.343 | log fold change Tl+ flux (R275C) -0.105 | log fold change Tl+ flux (R275C/beta1) -0.254 | log fold change Tl+ flux (R275C/beta2Delta) -0.148 | log fold change Tl+ flux (R275C/Slo1WT/beta2) -0.125

C[N+]1(CCC(C(N)=O)(c2ccccc2)c2ccccc2)CCCCC1
inactive: mean signal [1] 231 | log fold change Tl+ flux (F380Y) 0.00354 | log fold change Tl+ flux (F380Y/beta1) -0.0163 | log fold change Tl+ flux (F380Y/beta2Delta) 0.00809 | log fold change Tl+ flux (R275C) -0.0159 | log fold change Tl+ flux (R275C/beta1) -0.0271 | log fold change Tl+ flux (R275C/beta2Delta) -0.0181 | log fold change Tl+ flux (R275C/Slo1WT/beta2) 0.0123

CN1C(=O)COc2c(C(=O)NC3CN4CCC3CC4)cc(Cl)cc21 (stereo not given)
inactive: mean signal [1] 219 | log fold change Tl+ flux (F380Y) 0.054 | log fold change Tl+ flux (F380Y/beta1) 0.0287 | log fold change Tl+ flux (F380Y/beta2Delta) 0.0242 | log fold change Tl+ flux (R275C) -0.0315 | log fold change Tl+ flux (R275C/beta1) 0.0279 | log fold change Tl+ flux (R275C/beta2Delta) -0.00752 | log fold change Tl+ flux (R275C/Slo1WT/beta2) -0.0098

CN(C)C(=O)Oc1cc(OC(=O)N(C)C)cc(C(O)CNC(C)(C)C)c1 (stereo not given)
inactive: fluorescence slope change [6] 19% | survival [7] 12.5

O=C(O)C(Cl)Cl
inactive: mean signal [1] 259 | log fold change Tl+ flux (F380Y) -0.0365 | log fold change Tl+ flux (F380Y/beta1) -0.0051 | log fold change Tl+ flux (F380Y/beta2Delta) -0.00825 | log fold change Tl+ flux (R275C) -0.098 | log fold change Tl+ flux (R275C/beta1) 0.0188 | log fold change Tl+ flux (R275C/beta2Delta) -0.00393 | log fold change Tl+ flux (R275C/Slo1WT/beta2) -0.0385

CCN(CC)CCOC(=O)C(O)(c1ccccc1)c1ccccc1
inactive: mean signal [1] 281 | log fold change Tl+ flux (F380Y) 0.0198 | log fold change Tl+ flux (F380Y/beta1) -0.00425 | log fold change Tl+ flux (F380Y/beta2Delta) 0.0439 | log fold change Tl+ flux (R275C) -0.0214 | log fold change Tl+ flux (R275C/beta1) -0.0156 | log fold change Tl+ flux (R275C/beta2Delta) 0.0436 | log fold change Tl+ flux (R275C/Slo1WT/beta2) -0.00361

CCOC(=O)c1cncn1C(C)c1ccccc1 (stereo not given)
inactive: survival [7] 6.08 | log fold change Tl+ flux (F380Y) -0.00492 | log fold change Tl+ flux (F380Y/beta1) 0.00176 | log fold change Tl+ flux (F380Y/beta2Delta) 0.0219 | log fold change Tl+ flux (R275C) -0.00746 | log fold change Tl+ flux (R275C/beta1) 0.0125 | log fold change Tl+ flux (R275C/beta2Delta) 0.0301 | log fold change Tl+ flux (R275C/Slo1WT/beta2) -0.0322

COc1cc(N)c(Cl)cc1C(=O)NC1CN2CCC1CC2 (stereo not given)
inactive: mean signal [1] 253

c1ccc2c(c1)Nc1ccccc1S2
inactive: mean signal [1] 265 | log fold change Tl+ flux (F380Y) -0.0351 | log fold change Tl+ flux (F380Y/beta1) 0.0323 | log fold change Tl+ flux (F380Y/beta2Delta) 0.033 | log fold change Tl+ flux (R275C) -0.041 | log fold change Tl+ flux (R275C/beta1) 0.0203 | log fold change Tl+ flux (R275C/beta2Delta) -0.0792 | log fold change Tl+ flux (R275C/Slo1WT/beta2) 0.00584

COc1ccc(C(=O)N2CCCC2=O)cc1
2.57: rescue above control [3]
1.16: aggregation suppression score [5]
15.7%: inhibition [2]
2: inclusion score [8]
5.51%: glutamate uptake change [4]
inactive: period change [9] -0.01 h | inhibition [10] -3% | fluorescence ratio (interference) [11] 0.9 | remaining activity [12] 122% | outcome [13]

COc1cccc([C@@]2(O)CCCC[C@@H]2CN(C)C)c1
inactive: mean signal [1] 274 | log fold change Tl+ flux (F380Y) -0.0178 | log fold change Tl+ flux (F380Y/beta1) -0.0211 | log fold change Tl+ flux (F380Y/beta2Delta) -0.0331 | log fold change Tl+ flux (R275C) -0.0685 | log fold change Tl+ flux (R275C/beta1) -0.0302 | log fold change Tl+ flux (R275C/beta2Delta) 0.00141 | log fold change Tl+ flux (R275C/Slo1WT/beta2) 0.0567

C#CCN(C)[C@H](C)Cc1ccccc1
inactive: fluorescence slope change [6] -18.7% | survival [7] 12.8 | mean signal [1] 258 | log fold change Tl+ flux (F380Y) 0.00891 | log fold change Tl+ flux (F380Y/beta1) 0.0474 | log fold change Tl+ flux (F380Y/beta2Delta) -0.0258 | log fold change Tl+ flux (R275C) -0.00358 | log fold change Tl+ flux (R275C/beta1) 0.0188 | log fold change Tl+ flux (R275C/beta2Delta) -0.0448 | log fold change Tl+ flux (R275C/Slo1WT/beta2) -0.00101

CC(C)c1c(CN(C)C(C)Cc2ccccc2)n(C)n(-c2ccccc2)c1=O (stereo not given)
inactive: survival [7] 1.08
